BAZ2B inh: blocks human BAZ2B; Q9UIF8; AlphaScreen BAZ2B-H3K14Ac peptide displacement; Potency, µM (series often up to 114 µM), most hits filed as inhibitors; actives 4.4% (n = 360,000); also: nearly all actives have a fitted effect of over 60% in size
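Protein-peptide AlphaScreen: BAZ2B 50 nM, b-H3K14Ac 50 nM, 1x PBS pH 7.4 + 0.01% Tween-20. Preincubation 30 min RT; cpd 30 min RT (top 110 uM); beads 20 min RT, light-protected.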
HP1b chromo inh: inhibitors of HP1-beta chromodomain binding to methylated histone tails. P83916. AlphaScreen HP1-beta / biotin-H3K9me3 peptide binding. actives 0.56% (n = 390,000). Potency, µM (top dose mostly 114 µM), actives largely listed as inhibitors; also: nearly all actives have a fitted effect of over 70% in size
Target sequence (P83916 whole entry, looked up): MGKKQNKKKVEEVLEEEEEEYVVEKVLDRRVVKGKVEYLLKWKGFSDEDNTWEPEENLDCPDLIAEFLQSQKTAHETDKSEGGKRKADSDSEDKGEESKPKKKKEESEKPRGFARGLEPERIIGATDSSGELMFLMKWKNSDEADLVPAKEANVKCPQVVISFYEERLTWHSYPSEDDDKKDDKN
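AlphaScreen: HP1-beta (50 nM) preformed 30 min with biotin-H3(1-18)K9me3 peptide (50 nM) in PBS pH 7.4, 0.01% Tween-20. Compound added for 30 min at RT, then streptavidin donor/nickel chelate acceptor beads (10 ug/mL) for 30 min.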
G9a inh: inhibitors of human histone lysine methyltransferase G9a; actives 8.8% (n = 350,000); Q96KQ7; G9a H3K9 monomethylation, AlphaScreen, 2 h; Potency, µM (doses to about 102 µM), usual class: inhibitors; also: nearly all actives have a fitted effect of over 75% in size
Target sequence (Q96KQ7 913-1193 limits assumed): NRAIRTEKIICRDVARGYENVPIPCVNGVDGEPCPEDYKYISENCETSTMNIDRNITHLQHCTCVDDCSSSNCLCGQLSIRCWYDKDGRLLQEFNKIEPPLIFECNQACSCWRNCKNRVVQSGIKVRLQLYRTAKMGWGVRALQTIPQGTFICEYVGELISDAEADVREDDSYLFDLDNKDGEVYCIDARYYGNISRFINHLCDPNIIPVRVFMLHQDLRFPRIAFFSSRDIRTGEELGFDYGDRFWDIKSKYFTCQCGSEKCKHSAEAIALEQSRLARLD
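AlphaScreen read-out: biotin-H3K9 peptide (500 nM) methylation by 20 nM enzyme with 20 uM SAM, 2 h at room temperature after 15 min compound preincubation; anti-monomethyl H3K9 antibody plus donor/acceptor beads, 10 min dark.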
PLK1 PBD inh: inhibitors of human PLK1 polo-box domain binding. P53350. Plk1 PBD binding of FITC phosphopeptide, fluorescence polarization. Potency, µM, usual class: inhibitors. actives 2.8% (n = 360,000). AID 720504; also: series mostly up to about 57 µM; nearly all actives have a fitted effect of over 65% in size
JMJD2A Tudor: inhibitors of human JMJD2A Tudor domain; Potency, µM (titrated, usually from 114 µM), usual class: inhibitors; AID 504339; O75164; AlphaScreen JMJD2A-Tudor / H3K4me3 peptide binding; actives 4.4% (n = 390,000); also: nearly all actives have a fitted effect of over 50% in size
Sfp PPTase inh: blocks B. subtilis Sfp PPTase activity; Potency, µM, hits mostly inhibitors; actives 3.5% (n = 310,000); Biochemical Sfp PPTase activity, qHTS;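 also: the enzyme is Sfp with the accession as filed and its product quenches rhodamine fluorescence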
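Sfp 15 nM + cpd, 15 min RT; start w/ rhodamine-CoA 5 uM, BHQ-2-YbbR 12.5 uM (final); 50 mM Hepes pH 7.6, 10 mM MgCl2, 0.01% NP-40, 0.01% BSA; read 525/598 nm at 0 and 30 min.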
Hits are given with their value; . = inactive; ? = inconclusive; / = not tested or not shown; [ ] = dose if it differs, or a comment. Most compounds without a hit are left out; they make up all but 12% or so of the library. Calls follow the shape of the dose curve; as a rule, active = well fitted curve in the direction sought with a large enough effect; inconclusive = small, poorly fitted or top-dose-only effect, or another doubt; inactive = no such curve, though single readings can be large; an effect the other way counts as inactive or inconclusive.

SMILES	BAZ2B inh	HP1b chromo inh	G9a inh	PLK1 PBD inh	JMJD2A Tudor	Sfp PPTase inh
COc1ccc(N(CC(=O)Nc2cc(Cl)ccc2C)S(=O)(=O)c2c(C)n[nH]c2C)cc1	.	.	.	.	.	.
CCN(CC)CCOc1ccccc1C(C)=O	50µM	?	11µM	.	18µM	.
CN(CCOc1ccc(-c2ccn(S(=O)(=O)c3cccc4ccccc34)n2)cc1)c1ccccn1	.	.	.	.	.	.
Oc1ccc(-c2sc(Nc3ccccc3)n[n+]2-c2ccc(F)cc2)cc1	?	.	35.5µM	.	.	.
COc1ccc(C2C(=O)N(C3CCCCC3)CC(=O)N2C2CCCC2)cc1 (centres undefined)	.	.	.	.	.	.
COC(=O)N1C(c2ccccc2)=Cc2ccccc2C1C1(C(=O)OC)CCCC1=O (centres undefined)	/	/	/	/	/	.
COc1ccc(NC(=O)CN(C)C(=O)c2ccc3c(c2)CC(c2ccccc2)OC3=O)cc1 (centres undefined)	/	/	/	.	/	/
CCC(=O)c1cc(F)c(N2CCN(S(=O)(=O)c3ccc(C)cc3)CC2)cc1C	/	.	.	.	.	.
Cc1cc(=O)c(C(=O)O)cn1Nc1ccc(F)cc1	?	.	?	.	50µM	.
Cc1ccc(C(=O)/C=C/c2cn(CC(O)CN3CCc4ccccc43)c3ccccc23)cc1 (centres undefined)	?	.	13µM	/	25µM	/
O=[N+]([O-])c1ccc(S(=O)(=O)N(CCCN2CCOCC2)Cc2cccs2)cc1	50µM	.	35µM	.	79µM	.
CN(C)c1ccc(/C=C2\SC(=S)N(Nc3ncc(C(F)(F)F)cc3Cl)C2=O)cc1	?	.	?	.	.	50µM
Cc1ccccc1C(=O)NCCNC(=O)c1cnccn1	.	.	.	.	.	.
O=C(CCC1CCCN(c2ncccn2)C1)NCc1ccc(F)c(F)c1 (centres undefined)	.	.	.	.	.	.
CC(C)C(=O)Nc1ccc(N2CCN(c3ccc(F)cc3)CC2)cc1	.	.	.	.	.	.
C#CCOCCOCCOCCNc1nc(N2CCN(C(=O)[C@H]([C@@H](C)CC)n3cc(CCCN=C(N)N)nn3)CC2)nc(N2CCN(C(=O)[C@H](C)n3cc(CCCN=C(N)N)nn3)CC2)n1	?	.	39.8µM	.	.	.
COc1ccc(-n2c(Cc3cccn3C)nnc2SCC(=O)Nc2ccc(F)cc2F)cc1	?	.	40µM	.	?	.
Cc1cccc(C(=O)N2CCN(S(=O)(=O)N3CCCCCC3)CC2)c1	.	.	.	.	.	.
O=C(c1cc(Br)ccc1Cl)N1CCN(c2ncccn2)CC1	.	.	.	29.9µM	?	.
O=C(CCN1CCC(c2ccccc2)C1)c1ccccc1 (centres undefined)	?	.	/	?	.	.
O=C(CCC1CCCN(C(=O)C2CCCC2)C1)NCc1ccc(F)c(F)c1 (centres undefined)	.	.	.[12.7 µM]	.	.	.
COc1ccc2c(c1)N(C[C@@H](C)CN(C)C)c1ccccc1S2	/	/	7.9µM	/	/	.
NNC(=O)C(Cc1c[nH]c2ccccc12)NC(=O)c1ccccc1 (centres undefined)	.	.	/	.	.	.
CCOC(=O)/C=C/C(=O)OCC(=O)Nc1ccc([N+](=O)[O-])cc1	.	.	.[12.7 µM]	.	.	?
N#Cc1cnn2c(-c3cccc([N+](=O)[O-])c3)ccnc12	.	.	.	.	.	/
SMILES	BAZ2B inh	HP1b chromo inh	G9a inh	PLK1 PBD inh	JMJD2A Tudor	Sfp PPTase inh
C=CCN1C(=O)C(CC(=O)O)SC1=Nc1ccc(N=Nc2ccccc2)cc1 (centres undefined)	39.8µM	.	39.8µM	.	?	.
Cc1ccc(/C=C/C(=O)Nc2ccccc2C(N)=O)o1	.	.	10µM	/	.	/
COC/C=C/C1=CC2=CC(=O)C(C)(OC(=O)c3cccs3)C(=O)C2=CO1 (centres undefined)	/	/	/	/	/	.
C=CCc1cc(/C=C/c2nc(O)c([N+](=O)[O-])c(=O)[nH]2)cc(OC)c1O	?	.	50.1µM	.	.	.
C#CCN1C(=O)S/C(=C\c2ccc(-c3ccc(Cl)c(C(=O)O)c3)o2)C1=O	.	.	45µM	.	.	.
N#Cc1c(NC(=O)c2ccccc2)sc2c1CCCCC2	.	.	.	.	.	.
O=C(COc1ccccc1)NNC(=S)NC(=O)c1ccc(Cl)cc1Cl	.	.	1.4µM	.	.	50µM
O=C1N=C(N2CCCC2)S/C1=C\c1ccccc1	.	.	.	30µM	56µM	.
Cc1occc1C(=O)N1CCN(C(c2ccccc2)c2ccccc2)CC1	?	.	40µM	.	?	.
Cc1ccc(C)c(N2N=C(C(=O)Nc3ccccc3N3CCCC3)CCC2=O)c1	35µM	50µM	50µM	.	45µM	.
CN(C)S(=O)(=O)c1cccc(-c2nn(-c3ccccc3)cc2/C=C2\SC(=S)NC2=O)c1	32µM	?	40µM	21µM	40µM	?
CC(C)CC(=O)Nc1nc2ccc(S(C)(=O)=O)cc2s1	.	.	50.1µM	.	.	20µM
O=C(CCNC(=O)c1ccc([N+](=O)[O-])cc1)Nc1cccc(S(=O)(=O)N2CCCCCC2)c1	56µM	.	.[2.33 µM]	.	.	/
COc1ccc(CNC(=O)C2CCN(c3nnc(-n4cccc4CNc4ccc(C)cc4)s3)CC2)c(OC)c1	.	.	1.41µM	/	.	/
COc1ccccc1C(=O)NNC(=S)NC(=O)c1sc2ccccc2c1Cl	.	.	.	?	.	.
O=C(/C=C/c1ccco1)Nc1ccccc1N1CCCC1	?	.	45µM	.	?	?
CCOC(=O)c1cc(-c2ccc(/C=C3/C(=O)N(c4ccc(C(=O)O)cc4)N=C3C)o2)ccc1Cl	17.8µM	?	7.08µM	0.844µM	14.1µM	.
CC1(C)Oc2ccc3ccc(=O)oc3c2/C(=C/Nc2ccc(O)cc2)C1=O	.	?	.	?	.[11.4 µM]	.
COc1cccc(/C=C2/C(=O)NN(c3ccc(Br)cc3)C2=O)c1O	?	.	/	7.52µM	?	.
O=C(CSc1ncn(-c2ccccc2)n1)Nc1nc2c(s1)CCCC2	45µM	?	.[12.7 µM]	?	50µM	?
Cc1c(C(=O)NCCc2ccc(Cl)cc2)sc2nc3n(c(=O)c12)CCCC3	39.8µM	.	?	/	.	/
CN1CC=C2C(C#N)=C(N)C(C#N)(C#N)C(Cc3ccccc3)C2C1 (centres undefined)	.	.	.[12.7 µM]	?	.	.
CC(=NN(Cc1ccccc1)c1ccccc1)c1ccccc1	/	.	/	.	.	/
CN(C)C(=O)CSc1nc(-c2ccccc2)c(-c2ccccc2)o1	?	?	12.6µM	.	.[11.4 µM]	.
O=C(Nc1ccccc1C(=O)O)c1ccccc1	?	.	50µM	.	.	.
Cc1ccc(NC(=O)CSC2=C(C#N)C(c3ccco3)C3=C(CCCC3=O)N2)cc1 (centres undefined)	?	.	.[12.7 µM]	.	?	10µM
Cc1ccc2c(c1)c1nnc(SCC(=O)Nc3ccc(N(C)C)cc3)nc1n2CC(=O)O	?	.	25µM	.	?	79µM
O=C(Nc1cccc(Cl)c1Cl)c1csc([C@H]2C[C@H](O)[C@@H](CO)O2)n1	/	/	/	.	/	/

Screening data: PubChem, National Center for Advancing Translational Sciences (NCATS)
